Measurements taken from PubChem BioAssay (EPA / NIEHS).
Records with an inconclusive call do not appear. Activity calls are given as the source filed them. How the source made its calls: active means hit-call score of the fitted dose curve at least 0.9, where 1 is the maximum; inconclusive means response in the unintended direction; inactive means score below 0.9.

Experiment: Tanguay_ZF_120hpf_AXIS_legacy: (Legacy) Oregon State University Tanguay Lab 120 Hour Post-fertilization zebrafish Assay for Body Axis Malformation (AID 2283635);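 on AC50: potency for an increased fraction of larvae scored with body axis malformation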
Method: Tanguay_ZF_120hpf_legacy is a whole embryo, multiplexed endpoint assay using zebrafish larvae exposed for 120 hours post fertilization on a 96-well plate.Tanguay_ZF_120hpf_AXIS_legacy is one of one assay component(s) measured or calculated from the Tanguay_ZF_120hpf_legacy assay. It is designed to make measurements of zebrafish development as detected with brightfield microscopy of developing zebrafish embryos.Data from the assay component Tanguay_ZF_120hpf_AXIS_legacy was analyzed into 1 assay endpoints. This assay endpoint, Tanguay_ZF_120hpf_AXIS_legacy, was analyzed in the positive analysis fitting direction relative to DMSO as the negative control and baseline of activity. Using a type of morphology reporter, gain-of-signal activity can be used to understand changes in developmentals as they relate to the whole embryo. To generalize the intended target to other relatable targets, this assay endpoint is annotated to the zebrafish development intended target family, where the subfamily is body axis morphogenesis.
Zebrafish husbandry: Tropical 5D wild-type adult zebrafish were housed in at an approximate density of 1000 per 100 gallon tank at the Sinnhuber Aquatic Research Laboratory, Oregon State University, Corvallis, OR. Each tank was kept at standard laboratory conditions of 28C on a 14-h light/10-h dark photoperiod in fish water consisting of reverse osmosis water supplemented with a commercially available salt (Instant Ocean). Spawning funnels were placed into the tanks the night prior, and embryos were collected and staged. To increase bioavailability, the chorion was enzymatically removed using pronase (63.6mg/ml, >/= 3.5U/mg, Sigma-Aldrich: P5147) at 4 hours post fertilization (hpf) using a custom automated dechorionator.Chemical exposures: Six hpf dechorionated embryos were placed 1 embryo per well in a 96-well plate prefilled with 90 ul of EM using automated embryo placement systems (AEPS). Ten microliters of each row of dilution plate 2 was added to 2 exposure plates. The final DMSO concentration used was 0.64% (vol/vol). Thirty-two embryos were also exposed to 5uM trimethyltin chloride (positive control). Plates were sealed to prevent evaporation and foil covered to reduce light exposure and kept in a 28C incubator. Embryos were statically exposed until 120 hpf. At 24 hpf, embryos were assessed for photomotor response using a custom photomotor response analysis tool (PRAT) and for developmental toxicity endpoints (MO24: mortality at 24 hpf, DP: developmental progression, SM: spontaneous movement, and NC: notochord distortion). At 120 hpf, locomotor activity was measured using Viewpoint Zebralab and assessed for 18 endpoints. Zebrafish acquisition and analysis program (ZAAP), a custom program designed to inventory, acquire, and manage zebrafish data, was used to collect developmental endpoints as either present or absent (i.e., binary responses were recorded). If mortality occurred for an embryo (at either 24 or 120 hpf), the non-mortality endpoints were not measured.
In the case of `Cc1ccc(C)c(O)c1`, the outcome is reported as “inactive”. With `NC(=O)NO` the outcome was “inactive”. In the case of `CCCN(C1CCN(C(=O)C2CCNCC2)CC1)[C@@H]1CCc2ccc(OC)cc2C1`, the outcome is reported as “inactive”. In the case of `CCn1nc(Cc2ccccc2)cc1C1CCN(C[C@H]2C[C@H](N(C)[C@@H](C(=O)O)C(C)C)C[C@@H]2c2cccc(F)c2)CC1`, the outcome is reported as “inactive”. For `O=C(O)CC(O)C(=O)O` (stereo not given), the outcome was “inactive”. With `COC(=O)c1c(Cl)c(Cl)c(C(=O)OC)c(Cl)c1Cl` the outcome was “inactive”. For `CC(C)CC(C)(O)C#CC(C)(O)CC(C)C` (stereo not given), the outcome was “inactive”. For `CC(C)=CCCC(C)=CC=O`, the outcome was “inactive”. For `C[C@](N)(Cc1ccc(O)c(O)c1)C(=O)O`, the outcome was “inactive”. In the case of `CCOCCO`, the outcome is reported as “inactive”. With `Nc1nc2ncc(CNc3ccc(C(=O)N[C@@H](CCC(=O)O)C(=O)O)cc3)nc2c(=O)[nH]1` the outcome was “inactive”. With `CN(C)c1ccc(Cc2ccc(N(C)C)cc2)cc1` the outcome was “inactive”. With `CCOC(=O)CC(CC(=O)OCC)(OC(C)=O)C(=O)OCC` the outcome was “inactive”. In the case of `CN(C)c1ccc(N=NS(=O)(=O)O)cc1`, the outcome is reported as “inactive”. For `Cc1ccc(S(=O)(=O)O)cc1C`, the outcome was “inactive”. With `CC(C)=CCCC(C)CCO` (stereo not given) the outcome was “inactive”. In the case of `CC[C@H]1OC(=O)[C@H](C)[C@@H](O[C@H]2C[C@@](C)(OC)[C@@H](O)[C@H](C)O2)[C@H](C)[C@@H](O[C@@H]2O[C@H](C)C[C@H](N(C)C)[C@H]2O)[C@](C)(O)C[C@@H](C)C(=O)[C@H](C)[C@@H](O)[C@]1(C)O`, the outcome is reported as “inactive”. In the case of `CC1=CC(=O)CC(C)(C)C1`, the outcome is reported as “inactive”. For `CCOC(=O)c1ccc(C2CCC(NC[C@H](O)COc3ccc(O)c(NS(C)(=O)=O)c3)CC2)cc1` (stereo not given in full), the outcome was “inactive”. With `CC/C(=C\C(=N/O)C(N)=O)C(C)[N+](=O)[O-]` (stereo not given) the outcome was “inactive”. In the case of `COC(=O)c1ccccc1O`, the outcome is reported as “inactive”. In the case of `Cc1[nH]cnc1C[C@H]1CCc2c(C)c3ccccc3n2C1=O`, the outcome is reported as “inactive”. For `CCC(C)(C)C(=O)O[C@H]1C[C@@H](C)C=C2C=C[C@H](C)[C@H](CC[C@@H]3C[C@@H](O)CC(=O)O3)[C@H]21`, the AC50 was 671 nM (active). In the case of `CC(C)(O)c1coc(S(=O)(=O)NC(=O)Nc2c3c(cc4c2CCC4)CCC3)c1`, the outcome is reported as “inactive”. With `COc1cccc(-c2ccc(/C=C\CN3CCCCCC3)cc2Cl)c1` the outcome was “inactive”. For `COCCOc1cc2cc(C(=O)NC3CCN(C(C)C)CC3)n(CC(=O)Nc3ccc(Cl)cn3)c2cn1`, the outcome was “inactive”. With `O=C1OC(=O)C2C3C=CC(C3)C12` (stereo not given) the outcome was “inactive”. In the case of `CC(C)CCCCCCOC(=O)c1ccc(C(=O)OCCCCCCC(C)C)c(C(=O)OCCCCCCC(C)C)c1`, the outcome is reported as “inactive”. With `CC1(C)C(=O)N(Br)C(=O)N1Br` the outcome was “inactive”. In the case of `Cc1ccc(O)cc1`, the outcome is reported as “inactive”. With `CC(=O)OCCC(C)C` the outcome was “inactive”. For `COC(=O)CC(=O)OC`, the outcome was “inactive”. With `CCCC(=O)OCC` the outcome was “inactive”. In the case of `C1=CCCC=CCCC=CCC1`, the outcome is reported as “inactive”. With `O=C1CCC(N2C(=O)c3ccccc3C2=O)C(=O)N1` (stereo not given) the outcome was “inactive”. With `O=C(O)c1cc(N=Nc2ccc(S(=O)(=O)Nc3ccccn3)cc2)ccc1O` the outcome was “inactive”. For `CCOC(=O)COc1ccc2c(c1)CC(NCC(O)c1cccc(Cl)c1)CC2` (stereo not given), the outcome was “inactive”. In the case of `O=C(NS(=O)(=O)/C=C/c1ccccc1)c1ccc(F)cc1Cl`, the outcome is reported as “inactive”. For `CC[C@H](C)C(=O)O[C@H]1C[C@@H](C)C=C2C=C[C@H](C)[C@H](CC[C@@H]3C[C@@H](O)CC(=O)O3)[C@H]21`, the outcome was “inactive”. For `CCCCCCCCCCCCc1ccccc1`, the outcome was “inactive”.
